Data from PubChem BioAssay (NCI).
About 79,000 compounds went through this panel and 15% of them were active in at least one assay; those are over-represented in the sample as a whole. Values without a mark were called inactive. Active and inactive are the calls of the source. No stated cut-off is given here; in the data, active means growth inhibition above about 70%; inactive means the rest.

test: NCI Yeast Anticancer Drug Screen. Data for the wt2 strain (AID 169);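 further: 0% = growth of vehicle-treated yeast cultures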; settings: S. cerevisiae wt2 strain growth inhibition; at 3.7 µM; stronger effect = higher value
Procedure, shortened: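 Values express reduction in yeast growth under compound treatment, referenced to vehicle-treated cells.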

Question: Which growth inhibition does the source give for `O=C1/C(=C/c2ccccc2)CCCC1CN1CCCCC1` (stereo not given) here?
Answer: 31%

Question: Which growth inhibition does the source give for `C#CCN(Cc1ccc2nc(N)[nH]c(=O)c2c1)c1ccc(C(=O)NC(CCC(=O)O)C(=O)O)cc1` (stereo not given) here?
Answer: -9%

Question: With `CCOC1(c2cccc([N+](=O)[O-])c2)c2ccccc2Oc2ccccc21` as the compound, how does the growth inhibition read?
Answer: -1%

Question: With `O=C(O)CNC(=S)Nc1ccccc1` as the compound, how does the growth inhibition read?
Answer: -64%

Question: Which growth inhibition does the source give for `C[Si](C)(C)/C=C/CCNC(C#N)c1ccccc1` (stereo not given) here?
Answer: -19%

Question: With `CCCCCCCCCCCCCCCCOP(=O)(O)OCC(N)C(=O)O` (stereo not given) as the compound, how does the growth inhibition read?
Answer: -22%

Question: For `CC1=C(C(=O)NCc2ccccc2)C(c2ccccc2)C(C(=O)NCc2ccccc2)=C(C)N1`, which growth inhibition is on record?
Answer: 7%

Question: For `O=[N+]([O-])c1cc(S(=O)(=O)Nc2ccccc2)ccc1Nc1ccccc1`, which growth inhibition is on record?
Answer: -18%

Question: For `COc1cc2ccnc(-c3c4ccccc4c(N)c4c(OC)c(OC)ccc34)c2cc1OC`, which growth inhibition is on record?
Answer: -2%

Question: For `CCOC(=O)C(Br)C(Br)c1ccccc1Cl` (stereo not given), which growth inhibition is on record?
Answer: 22%

Question: For `CCOC(=O)C1=C(C)NC(C)=C(C(=O)OCCNC(=O)c2ccc(N=[N+]=[N-])cc2)C1c1ccccc1C(F)(F)F` (stereo not given), which growth inhibition is on record?
Answer: -2%

Question: With `COc1c(O)c(C=O)c(Br)c(C=O)c1O` as the compound, how does the growth inhibition read?
Answer: 2%

Question: Which growth inhibition does the source give for `Cc1c(C)c(C)c(CSC(=N)N)c(C)c1C` here?
Answer: -38%

Question: With `O=C(CSC(=S)N1CCCCC1)Nc1nc2c(s1)CCCC2` as the compound, how does the growth inhibition read?
Answer: -3%

Question: With `CNC(=O)OCc1c(COC(=O)NC)c(-c2ccc(Cl)cc2)n2c1CCC2` as the compound, how does the growth inhibition read?
Answer: -11%

Question: With `CC(=O)OC1CC2C(C)(C)C(=O)C=C[C@]2(C)C2CCC3(C)C(=CCC3[C@H](CO)C[C@H](O)C(=O)C(C)(C)O)[C@]12C` (stereo not given in full) as the compound, how does the growth inhibition read?
Answer: -18%

Question: For `CCCCCCOC(=O)NCCOC(=O)Nc1ccccc1`, which growth inhibition is on record?
Answer: -1%

Question: With `Cc1nc(Nc2ccccc2[N+](=O)[O-])sc1C(=O)CC(=O)C(=O)Nc1c(C(C)C)cccc1C(C)C` as the compound, how does the growth inhibition read?
Answer: 0%

Question: With `O=[N+]([O-])c1cccc2nc3ccccc3c(NCCCn3ccnc3[N+](=O)[O-])c12` as the compound, how does the growth inhibition read?
Answer: -9%

Question: With `CCCCCCC(O)CNCc1ccnc2ccc(OC)cc12` (stereo not given) as the compound, how does the growth inhibition read?
Answer: 8%

Question: With `Cc1c2cccc(Sc3ccccc3)c2c2c3c(cccc13)[S+](c1ccccc1)C2` (stereo not given) as the compound, how does the growth inhibition read?
Answer: 25%

Question: With `C=C1CCC(O)C/C1=C/C=C1\CCCC2(C)C1CCC2C(C)CCCC(C)C` (stereo not given) as the compound, how does the growth inhibition read?
Answer: -14%

Question: With `NC1=NNC2(C(N)=N1)c1ccccc1-c1ccccc12` as the compound, how does the growth inhibition read?
Answer: -16%

Question: Which growth inhibition does the source give for `COC(=O)NC1C(C)OC(OC2C/C=C(/C)C3C=CC4C(OC5CC(OC6CC(O)C(OC7CC(O)C(OC)C(C)O7)C(C)O6)C(O)C(C)O5)C(C)CC(C)C4C3(C)/C(O)=C3\C(=O)OC4(CC(C)C(CO)=CC4/C=C\2C)C3=O)CC1(C)[N+](=O)[O-]` (stereo not given) here?
Answer: -37%

Question: Which growth inhibition does the source give for `COc1ccc(N=CN(C)C)c(C)c1` here?
Answer: -39%

Question: For `O=C(Oc1ccc2c(c1)CN(Cc1ccccc1)CO2)c1ccccc1`, which growth inhibition is on record?
Answer: 3%

Question: With `CN(C)[C@@H]1C(=O)C(C(N)=O)=C(O)[C@@]2(O)C(=O)C3=C(O)c4c(O)cccc4C[C@H]3C[C@@H]12` as the compound, how does the growth inhibition read?
Answer: 14%

Question: For `O=[N+]([O-])c1ccc2c(c1)/C(=N/N=C1c3ccccc3Cc3ccccc31)c1cc([N+](=O)[O-])cc([N+](=O)[O-])c1-2`, which growth inhibition is on record?
Answer: 41%

Question: Which growth inhibition does the source give for `Cc1nc2c(Br)cc(Br)cc2c(=O)n1-c1ccccc1NC1OCC(O)C(O)C1O` (stereo not given) here?
Answer: 4%

Question: With `Cc1cc(N(CCOS(C)(=O)=O)CCOS(C)(=O)=O)ccc1C=Nc1ccc(-c2nc(Cc3ccccc3)sc2C)cc1` as the compound, how does the growth inhibition read?
Answer: 10%

same assay, conditions: S. cerevisiae wt2 strain growth inhibition; at 11.0 µM; stronger effect = higher value

Question: For `O=C1/C(=C/c2ccccc2)CCCC1CN1CCCCC1` (stereo not given), which growth inhibition is on record?
Answer: 51%

Question: Which growth inhibition does the source give for `C#CCN(Cc1ccc2nc(N)[nH]c(=O)c2c1)c1ccc(C(=O)NC(CCC(=O)O)C(=O)O)cc1` (stereo not given) here?
Answer: 11%

Question: Which growth inhibition does the source give for `CCOC1(c2cccc([N+](=O)[O-])c2)c2ccccc2Oc2ccccc21` here?
Answer: 1%

Question: Which growth inhibition does the source give for `O=C(O)CNC(=S)Nc1ccccc1` here?
Answer: -49%

Question: Which growth inhibition does the source give for `C[Si](C)(C)/C=C/CCNC(C#N)c1ccccc1` (stereo not given) here?
Answer: 39%

Question: With `CCCCCCCCCCCCCCCCOP(=O)(O)OCC(N)C(=O)O` (stereo not given) as the compound, how does the growth inhibition read?
Answer: -22%

Question: Which growth inhibition does the source give for `CC1=C(C(=O)NCc2ccccc2)C(c2ccccc2)C(C(=O)NCc2ccccc2)=C(C)N1` here?
Answer: -3%

Question: Which growth inhibition does the source give for `O=[N+]([O-])c1cc(S(=O)(=O)Nc2ccccc2)ccc1Nc1ccccc1` here?
Answer: 92% (active)

Question: With `COc1cc2ccnc(-c3c4ccccc4c(N)c4c(OC)c(OC)ccc34)c2cc1OC` as the compound, how does the growth inhibition read?
Answer: -2%

Question: For `CCOC(=O)C(Br)C(Br)c1ccccc1Cl` (stereo not given), which growth inhibition is on record?
Answer: 93% (active)

Question: With `CCOC(=O)C1=C(C)NC(C)=C(C(=O)OCCNC(=O)c2ccc(N=[N+]=[N-])cc2)C1c1ccccc1C(F)(F)F` (stereo not given) as the compound, how does the growth inhibition read?
Answer: 0%

Question: For `COc1c(O)c(C=O)c(Br)c(C=O)c1O`, which growth inhibition is on record?
Answer: 5%

Question: Which growth inhibition does the source give for `Cc1c(C)c(C)c(CSC(=N)N)c(C)c1C` here?
Answer: -32%

Question: For `O=C(CSC(=S)N1CCCCC1)Nc1nc2c(s1)CCCC2`, which growth inhibition is on record?
Answer: -2%

Question: Which growth inhibition does the source give for `CNC(=O)OCc1c(COC(=O)NC)c(-c2ccc(Cl)cc2)n2c1CCC2` here?
Answer: -26%

Question: For `CC(=O)OC1CC2C(C)(C)C(=O)C=C[C@]2(C)C2CCC3(C)C(=CCC3[C@H](CO)C[C@H](O)C(=O)C(C)(C)O)[C@]12C` (stereo not given in full), which growth inhibition is on record?
Answer: 50%

Question: Which growth inhibition does the source give for `CCCCCCOC(=O)NCCOC(=O)Nc1ccccc1` here?
Answer: -1%

Question: With `Cc1nc(Nc2ccccc2[N+](=O)[O-])sc1C(=O)CC(=O)C(=O)Nc1c(C(C)C)cccc1C(C)C` as the compound, how does the growth inhibition read?
Answer: 0%

Question: With `O=[N+]([O-])c1cccc2nc3ccccc3c(NCCCn3ccnc3[N+](=O)[O-])c12` as the compound, how does the growth inhibition read?
Answer: 19%

Question: Which growth inhibition does the source give for `CCCCCCC(O)CNCc1ccnc2ccc(OC)cc12` (stereo not given) here?
Answer: 9%

Question: For `Cc1c2cccc(Sc3ccccc3)c2c2c3c(cccc13)[S+](c1ccccc1)C2` (stereo not given), which growth inhibition is on record?
Answer: 97% (active)

Question: With `C=C1CCC(O)C/C1=C/C=C1\CCCC2(C)C1CCC2C(C)CCCC(C)C` (stereo not given) as the compound, how does the growth inhibition read?
Answer: -18%

Question: For `NC1=NNC2(C(N)=N1)c1ccccc1-c1ccccc12`, which growth inhibition is on record?
Answer: -18%

Question: Which growth inhibition does the source give for `COC(=O)NC1C(C)OC(OC2C/C=C(/C)C3C=CC4C(OC5CC(OC6CC(O)C(OC7CC(O)C(OC)C(C)O7)C(C)O6)C(O)C(C)O5)C(C)CC(C)C4C3(C)/C(O)=C3\C(=O)OC4(CC(C)C(CO)=CC4/C=C\2C)C3=O)CC1(C)[N+](=O)[O-]` (stereo not given) here?
Answer: -47%

Question: For `COc1ccc(N=CN(C)C)c(C)c1`, which growth inhibition is on record?
Answer: -27%

Question: With `O=C(Oc1ccc2c(c1)CN(Cc1ccccc1)CO2)c1ccccc1` as the compound, how does the growth inhibition read?
Answer: 7%

Question: Which growth inhibition does the source give for `CN(C)[C@@H]1C(=O)C(C(N)=O)=C(O)[C@@]2(O)C(=O)C3=C(O)c4c(O)cccc4C[C@H]3C[C@@H]12` here?
Answer: 52%

Question: For `O=[N+]([O-])c1ccc2c(c1)/C(=N/N=C1c3ccccc3Cc3ccccc31)c1cc([N+](=O)[O-])cc([N+](=O)[O-])c1-2`, which growth inhibition is on record?
Answer: 98% (active)

Question: With `Cc1nc2c(Br)cc(Br)cc2c(=O)n1-c1ccccc1NC1OCC(O)C(O)C1O` (stereo not given) as the compound, how does the growth inhibition read?
Answer: 10%

Question: Which growth inhibition does the source give for `Cc1cc(N(CCOS(C)(=O)=O)CCOS(C)(=O)=O)ccc1C=Nc1ccc(-c2nc(Cc3ccccc3)sc2C)cc1` here?
Answer: 48%
